# Screening results from PubChem.
# Lassa entry inh – qHTS for Inhibitors of binding or entry into cells for Lassa Virus. Lassa virus pseudotype entry inhibition, cell reporter. AID 540256, 2011. 300,000 tested, 1.2% active. Potency, µM (highest dose often 37.9 µM), without a hit: top-dose activity change, negative = inhibition, most hits filed as inhibitors; calls by dose curve; tested in HEK293 cells; further: potency means the concentration at half of the fitted maximal effect; nearly all actives have a fitted effect of over 50% in size
# HCMV inh – qHTS Assay for inhibitors of the human cytomegalovirus (HCMV); HFF cells, HCMV-luciferase reporter, 72 h; active compounds read low; 410,000 tested, 4.5% active; activity change, negative = inhibition, % at 57.5 µM; AID 1259415, 2018; in the data active means activity change below about -60%; inconclusive means no clear call, values can overlap the other calls; inactive means above about -39%
#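 Human foreskin fibroblasts infected with luciferase-reporter HCMV at MOI 1 PFU/cell, compounds at two doses. Luciferase measured 72 h post infection; normalized to buffer-only basal and Salinomycin (10uM) controls.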
# HCV inhibitor – qHTS Assay for Inhibitors of Hepatitis C Virus (HCV). Huh7.5.1 HCVcc-Cre infection, luciferase reporter, 44 h. Potency, µM (titrated, usually from 41.8 µM), inactives show top-dose activity change, negative = inhibition, usual class: inhibitors. 340,000 tested, 3.4% active; active means well fitted inhibition curve with a large enough effect; inconclusive means small, poorly fitted or top-dose-only effect, or another doubt; inactive means no such curve, though single readings can be large or run the other way; further: potency means the concentration at half of the fitted maximal effect
#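 After 44 h co-culture of compound, cells and HCVcc-Cre (~0.5 moi), substrate is added for 15 min at room temperature and luciferase measured over 15 sec. Cells were seeded at 1,000/well and pre-cultured 4 h.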
# MARV entry inh – qHTS for inhibitors of binding or entry into cells for Marburg Virus; Marburg virus pseudotyped entry inhibition, cell reporter; Potency, µM (titrated, usually from 37.8 µM), for inactives: top-dose activity change, negative = inhibition, most hits filed as inhibitors; 300,000 tested, 1.8% active; calls by dose curve; tested in HEK293 cells; further: potency means the concentration at half of the fitted maximal effect
# FMDV antiviral – High Throughput Screening for Foot and Mouth Disease Virus Antivirals | AID 1159524, 2015 | Potency, µM (titrated, usually from 57.9 µM), inactives show top-dose activity change, negative = inhibition, actives largely listed as inhibitors | 410,000 tested, 1.2% active | FMDV antiviral cell-based qHTS; calls by dose curve; tested in HEK293T cells; further: read-out not given here; potency means the concentration at half of the fitted maximal effect; nearly all actives have a fitted effect of over 45% in size
# * marks the source's active call; other numbers are inactive results; ? = inconclusive; · = no result given; ! = not confirmed by another sample; [ ] = remark or other dose. Compounds with a hit are over-represented: about 7.9% of the library has one in this group of screens. On the % scale 0 is the no-effect control and ±100 the full control effect.
SMILES,Lassa entry inh,HCMV inh,HCV inhibitor,MARV entry inh,FMDV antiviral
Cc1[nH]n(-c2ncc(-c3ccccc3)s2)c(=O)c1C(c1ccc(Br)cc1)C(C#N)C#N (configuration not stated),8%,90,8%,22%,28µM*
CCOC(=O)c1cnc(-c2ccccc2)nc1-c1ccccc1,-7%[46.1 µM],-102*,-12%,?,-9%
COc1cccc(/C=N/NC(=O)c2ccc(=O)[nH]n2)c1O,·,0,8%,·,61%
CC(=O)c1ccc(OCCCOc2cccc3cccnc23)cc1,·,17,-13%,·,-8%
O=C(c1cccs1)N(Cc1ccc(Cl)cc1)C1CCS(=O)(=O)C1 (configuration not stated),?,-35,17%,16%[46.1 µM],-20%
CCOc1ccc(NC(=O)CCNS(=O)(=O)c2ccc3c(c2)CC(C)N3C(C)=O)cc1 (configuration not stated),·,0,8%,·,7%
Cc1cnc(NC(=O)CCNC(=O)c2ccccc2Cl)s1,9%,-7,16%,?,6%
COc1cccc(OCCNc2cc(N3CCOCC3)ccc2[N+](=O)[O-])c1,23%,31,14µM*,10%,-1%
O=C(c1cnn2c1NC(c1ccc(Br)cc1)CC2C(F)(F)F)N1CCN(C23CC4CC(CC(C4)C2)C3)CC1 (configuration not stated),2%,109,-6%,16µM*,?
Cc1ccc(C)c(-n2c(-c3ccc(Br)cc3)csc2=NC(=O)c2ccccc2F)c1,?,-27,3.2µM*,1.3µM*,-22%
CCn1c(SCC(=O)N2CCCc3ccccc32)nnc1-c1c[nH]c2ccccc12,?,-26,?,?,?
Cc1cc(SCC(=O)Nc2ccc(O)cc2)n2nc(C)c(-c3ccccc3)c2n1,-4%,-62*,?,-28%[46.1 µM],-24%
O=C(NCCc1ccccc1)N1c2ccccc2Sc2ccccc21,-5%,-11,?,?,28µM*
O=C(NCCc1cn2ccccc2n1)c1cc(COc2ccc3ncccc3c2)on1,-23%,-76*,2.5µM*,5.6µM*,11µM*
O=C(CN(C1CCCCC1)S(=O)(=O)c1ccccc1)NCc1ccco1,-25%,22,-6%,-1%,·
COc1cc(NS(=O)(=O)c2ccc3c(c2)oc(=O)n3C)cc(OC)c1OC,·,?,10µM*,·,-24%
CC(=O)Nc1cccc(NC(=O)CC2(C)N=C(c3cccc(Br)c3)N(C)O2)c1 (configuration not stated),·,-13,·,·,·
Cc1cc(C)c(C(=O)CSc2n[nH]c(-c3ccncc3)n2)c(C)c1,0%,-66*,7%,?,-17%
Cc1ccc(CNC(=O)Cc2ccc(-n3c(=O)[nH]c4ccsc4c3=O)cc2)cc1,?,-62*,2%,-6%,6%
CCOC(=O)c1ccc(NC(=O)CCc2nc(-c3cccc(C)c3)no2)cc1,-20%,-32,8.9µM*,2%,?
CCc1ccc(CCC(=O)Nc2ncc(Cc3ccccc3Cl)s2)o1,?,-61*,?,?,-21%
CC(=O)N1CCc2cc(S(=O)(=O)N3CCOCC3)ccc21,-9%,-7,8%,5%,-1%
CCc1ccc(C(=O)CCC(=O)Nc2cccc(S(=O)(=O)N3CCCCC3)c2)cc1,-30%,-29,10µM*,?,-5%
Nc1nc(N)c2cc(CNc3ccc(Cl)c(Cl)c3)ccc2n1,·,-69*,·,·,35µM*
CCN1CCN(c2nc(Nc3ccc(C)c(C)c3)nc(N)c2[N+](=O)[O-])CC1,-4%,-6,1%,16µM*,2%
SMILES,Lassa entry inh,HCMV inh,HCV inhibitor,MARV entry inh,FMDV antiviral
CCOc1ccc2nc(N(CCCN(C)C)C(=O)c3ccc4c(c3)CCCC4)sc2c1,·,-40,?,·,-47%
O=C1COc2ccccc2C(c2nc3ccccc3[nH]2)N1C1CC1 (configuration not stated),·,1,·,·,-19%
COc1ccc(-c2coc3cc4oc(=O)c5ccccc5c4cc23)cc1F,?,-85*,?,-2%,-16%
COC(=O)c1ccc2c(c1)C(C)(C)C(/C=C/c1ccc(OC)c(OC)c1OC)=[N+]2C,?,-105*,10µM*,?,16µM*
COc1ccc(-c2nc3n(n2)C(=O)C[C@@H](c2ccco2)S3)cc1,·,·,·,10%,·
CCN(CC)Cc1c(O)ccc2cc(-c3nc4ccccc4n3C)c(=O)oc12,19%,46,0%,-7%,3%
CC(NC(=O)CCCOc1ccc(Cl)cc1)c1ccccc1 (configuration not stated),5%,-24,-2%,2%,-25%
C/C(N)=C(/C#N)C(=O)CSc1nc2ccccc2c(=O)n1Cc1ccc(F)cc1,·,0,-19%,·,-12%
COc1ccc(N(Cc2cccs2)C(=O)c2ccc(C(C)(C)C)cc2)cc1,-2%[46.1 µM],-9,·,?,-4%
CCOC(=O)c1c(C)[nH]c(C)c1S(=O)(=O)N(C)CC(=O)Nc1cc(Cl)ccc1OC,?,-25,·,·,-13%
CC(C)Nc1nc(NC(C)C)nc(N(C)C(N)=O)n1,2%,51,-7%,-9%,5%
CC(NC(=O)OCc1ccccc1)C(=O)Oc1cc2oc(=O)cc(-c3ccccc3)c2cc1Cl (configuration not stated),7%,-94*,25%,-13%,-18%
CCCC(=O)NC(c1ccc(C(C)C)cc1)c1ccc2cccnc2c1O (configuration not stated),4.5µM*,-98*,1.8µM*,?,-16%
C=C1N(S(=O)(=O)C(F)(F)F)CC[C@@]12c1ccccc1N(C)[C@@H]2c1cn(C)c2ccccc12,·,6,·,·,·
Cc1ccc(CNC(=O)COC(=O)c2cc(=O)[nH]c3ccccc23)cc1,·,51,9%,·,-4%
CC(=O)c1c(C)[nH]c(C(=O)COc2cc(C)ccc2C(C)C)c1C,?,?,5.6µM*,?,-14%
CC(=O)N1CCN(c2ccc(NC(=O)c3ccc(Cl)cc3)cc2)CC1,·,-18,7%,·,2%
O=C(O)C(Cc1ccnc2ccccc12)=NO,9%[46.1 µM],18,16%,29%,-17%
O=C(NCC1CCCO1)c1cc2c([nH]c3ccccc32)c(-c2cccc(Cl)c2)n1 (configuration not stated),·,·,1.3µM*,·,?
COc1ccc(NC(=O)CN(C)S(=O)(=O)c2ccc(C)cc2)c([N+](=O)[O-])c1,-3%,-15,-6%,8%,-3%
Cc1cccc(NC(=O)CSc2nnc3[nH]c(=O)cc(-c4ccccc4)n23)c1C,6%[46.1 µM],63,·,·,19%
O=c1c2ccccc2c(C=Nc2cccc(O)c2)c(O)n1-c1ccc2c(c1)OCO2,-17%,-86*,-23%,-13%,-33%
COc1ccc(N(CC(=O)Nc2ccc3c(c2)OCO3)S(=O)(=O)c2ccc(F)cc2)cc1,-9%,-76*,?,-7%,24%
Cc1ccc(-n2nc(CO)c(C(=O)NCCCc3ccccc3)n2)cc1,-29%[46.1 µM],-18,·,1%[46.1 µM],-7%
Nc1cccc2c(O)cccc12,-5%,-102*,22%,15%,-4%
CCCOc1ccc(C(=O)NNC(=S)NC(=O)c2ccccc2)cc1,·,-86*,?,·,?
